Common to all, as to assay: PBM binding z-score (relative to random genomic background probes); higher = stronger binding; sequences stand for … in GC…GCGATTGACAGCGTAGAATGAAGG
Assay [1] concerns FXR:RXRa (NR concentration 270 nM, RXRa partner concentration 90 nM). In outline: (§1)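 On custom Agilent 4×180K arrays, double-stranded probes with 34-nt variable regions carried direct-repeat seeds, single-nucleotide variants, half-site ablations or random human genomic background. Ligand-free nuclear receptor dimers were applied for 1 h, and binding was read with antibodies against each partner (one per run). Binding z-scores come from regression-normalized fluorescence, with the random background probes as reference.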

Assay [2] deals with LXRa:RXRa (NR concentration 270 nM, RXRa partner concentration 90 nM). In outline:
as §1

Assay [3] deals with LXRa homodimer (NR concentration 270 nM). In outline: as §1
Assay [4] concerns LXRb:RXRa (NR concentration 270 nM, RXRa partner concentration 90 nM). The method, boiled down: as §1
Assay [5] deals with LXRb homodimer (NR concentration 270 nM). In outline: as §1
In assay [6] the test system is PPARa:RXRa (NR concentration 270 nM, RXRa partner concentration 90 nM). The method, boiled down:
as §1

The subject of assay [7] is PPARg:RXRa (NR concentration 180 nM, RXRa partner concentration 90 nM). The method, boiled down: as §1
Assay [8] deals with PPARg:RXRa 270nM:90nM, anti-RXR (NR concentration 270 nM, RXRa partner concentration 90 nM). In outline: as §1
Assay [9] concerns PPARg:RXRa 30nM:10nM, anti-RXR (NR concentration 30 nM, RXRa partner concentration 10 nM). In outline:
as §1

Assay [10] deals with PPARg:RXRa 90nM:30nM, anti-RXR (NR concentration 90 nM, RXRa partner concentration 30 nM). The method, boiled down: as §1

As for CGTCCACGGTCAGCAGGTCAGTGAAAGCGACGTG, the PBM binding z-score in assay [1] was 0.822; in assay [2], 0.439; in assay [3], -0.291; in assay [4], -0.097; in assay [5], -0.966; in [6] it was 1.08. The PBM binding z-score in assay [7] was 0.155; in [8], 0.415; in assay [9], -0.695; in assay [10], -0.328.
As for TAGCCTAGGGCATGCGGGCCAGTATAGTGTCGGC, the PBM binding z-score in assay [1] is -0.782; in assay [2], -0.599; in [3], -1.01; in [4], -1.17; in [5], -1.07; in assay [6], -0.591. The PBM binding z-score is -0.378 in assay [7], -0.777 in assay [8], -1.03 in assay [9] and -0.989 in [10].
Take AATACAGGGTCATCATAGGCCAGAGTACGCACAG: the PBM binding z-score in [1] stood at 6.85; in assay [2], 6.83; in [3], 2.28; in [4] it was 4.77; in assay [5] it was 1.57; in [6], 5.63. In addition, the PBM binding z-score in assay [7] came out at 6.31; in [8], 5.66; in assay [9], 2.51; in assay [10], 4.41.
As for CAAACTAGGTCACAGACGTCAAAGTCCGTGCGTA, the PBM binding z-score in assay [1] worked out at 4.25; in assay [2], 3.06; in assay [3], 0.272; in assay [4] it was 2.08; in [5], 0.253; in assay [6], 5.37. Moreover, the PBM binding z-score in assay [7] is 8.86; in assay [8], 7.39; in [9], 5.35; in assay [10], 7.4.
Take TAGCCTAGGTCAAGGGCCAGTATACCACGCGAAC: the PBM binding z-score is 4.16 in assay [1]; 3.02 in assay [2]; 0.0881 in assay [3]; 2.2 in assay [4]; -0.716 in assay [5]; 3.87 in assay [6]. The PBM binding z-score in assay [7] worked out at 4.52; in assay [8], 4.61; in assay [9], 1.8; in [10], 3.59.
Consider TCTGCTAGGTCAACAATGGTCAGCTAATCTGCTA, for which the PBM binding z-score in [1] was 3.1; in assay [2], 3.67; in assay [3], -0.0289; in assay [4], 2.16; in [5], 0.366; in [6], 3.29. For the same sequence, the PBM binding z-score in [7] worked out at 2.13; in [8] it was 3; in assay [9], 2.07; in assay [10], 2.54.
On to TGAATGAGGTTAAAGATCAGTGAACGTGGCGTCG, for which the PBM binding z-score in assay [1] is 3.15; in assay [2], 2.41; in assay [3], -0.442; in assay [4], 1.55; in assay [5], -0.0397; in assay [6], 4.69. Moreover, the PBM binding z-score amounted to 5.57 in assay [7], 6.1 in [8], 4.77 in assay [9] and 6.78 in [10].
Take AGAATGAGGTTGTACGTAGATCAGGGAAGAAAGT: the PBM binding z-score in [1] was -0.0554; in assay [2] it was 0.156; in [3] it was 0.00374; in assay [4], 0.364; in assay [5] it was 0.0497; in [6], 0.574. In addition, the PBM binding z-score in assay [7] is 0.188; in assay [8], 0.124; in [9] it was 0.21; in assay [10], 0.207.
Regarding TAGCCTAGGTCATTCATGGGCCAGTATAGAAAGC, the PBM binding z-score was determined as 4.38 in [1]; 3.5 in assay [2]; 0.512 in assay [3]; 2.34 in [4]; 0.48 in assay [5]; 3.38 in [6]. Also, the PBM binding z-score came out at 2.02 in assay [7], 2.1 in assay [8], 0.373 in [9] and 1.1 in assay [10].
Consider TCTTGTAGATCAACAGGCGGTTAAGAAAGATCGA, for which the PBM binding z-score in assay [1] is 0.118; in assay [2], 0.174; in [3], -0.388; in assay [4], 0.205; in assay [5], -0.307; in assay [6], 0.615. For the same sequence, the PBM binding z-score in assay [7] is -0.161; in assay [8] it was 1.12; in assay [9], 2.44; in [10], 1.81.
For the sequence CCTAGCAGGCCAATCTGGGTCACACAAGGCTTGA, the PBM binding z-score in assay [1] was 1.88; in assay [2], 1.82; in assay [3], -0.247; in assay [4], 1.21; in [5] it was -0.968; in assay [6] it was 3.68. In addition, the PBM binding z-score in assay [7] worked out at 3.08; in assay [8], 2.68; in assay [9] it was 0.555; in [10], 2.1.
On to CTACCCAGGTGAACAAGGTCGTTGATTACTATTC, for which the PBM binding z-score in [1] is 0.858; in assay [2] it was 0.806; in [3], 0.13; in assay [4], 1.4; in assay [5], -0.485; in assay [6], 1.99. Further, the PBM binding z-score in [7] was determined as 0.957; in assay [8] it was 0.672; in assay [9], 0.076; in assay [10], 0.194.

The record behind these values is the supplement of paper PMC6555819.
